# Experimental data published in article PMC8384837, “Expanding the binding specificity for RNA recognition by a PUF domain”.
# Where a chain is given by its changes, count along the chain named.
# Assays:
# Assay in all cases: yeast three-hybrid, YBZ-1, SC-Leu-His + 0.5 mM 3-AT, 4 days
# Conditions in all cases: tags: N-Gal4 AD-HA kept; label: inside an RPR1-promoter hybrid RNA with tandem MS2 sites; ssRNA
# [1] = molecular target: PUM1 PUF domain R4-RHG (Homo sapiens, UniProt Q14671 828-1176, N971R;Q975G)
# In short: (§1)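 Pumilio-1 PUF domain libraries, randomized (NNK) at the three base-contacting residues of each repeat, were co-expressed with matching RNA elements from a centromeric plasmid in strain YBZ-1 (LexA–MS2 coat fusion, HIS3 reporter). Transformants were plated on SC-Leu (input) and SC-Leu-His + 0.5 mM 3-AT (selection) for four days, and repeat regions were PCR-amplified and Illumina-sequenced. The interaction score is the log2 change in variant frequency from input to selection, with pseudocount 1 where absent.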
# [2] = molecular target: PUM1 PUF domain R7-RRK (Homo sapiens, UniProt Q14671 828-1176, S1079R;N1080R;E1083K)
# In short: as §1
# [3] = molecular target: T1, PUM1 PUF domain R6-VWK (Homo sapiens, UniProt Q14671 828-1176, N1043V;Y1044W;Q1047K)
# T1 sequence: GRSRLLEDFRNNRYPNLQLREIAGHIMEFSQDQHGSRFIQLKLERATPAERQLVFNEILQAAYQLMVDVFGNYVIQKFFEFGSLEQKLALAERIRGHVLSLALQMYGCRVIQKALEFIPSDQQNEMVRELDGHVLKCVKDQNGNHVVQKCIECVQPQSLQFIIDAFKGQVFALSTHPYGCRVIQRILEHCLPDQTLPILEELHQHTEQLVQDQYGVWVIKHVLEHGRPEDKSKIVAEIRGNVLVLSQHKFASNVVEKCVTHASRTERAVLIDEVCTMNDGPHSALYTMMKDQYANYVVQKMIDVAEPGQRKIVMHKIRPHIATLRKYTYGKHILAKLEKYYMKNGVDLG
# In short: as §1
# [4] = molecular target: PUM1 PUF domain R5-RGQ (Homo sapiens, UniProt Q14671 828-1176, C1007R;R1008G)
# In short: as §1
# [5] = molecular target: PUM1 PUF domain R5-RGW (Homo sapiens, UniProt Q14671 828-1176, C1007R;R1008G;Q1011W)
# In short: as §1
# [6] = molecular target: PUM1 PUF domain R5-KGD (Homo sapiens, UniProt Q14671 828-1176, C1007K;R1008G;Q1011D)
# In short: as §1
# [7] = molecular target: PUM1 PUF domain R2-DWQ (Homo sapiens, UniProt Q14671 828-1176, N899D;Y900W)
# In short: as §1
# [8] = molecular target: PUM1 PUF domain R2-LFV (Homo sapiens, UniProt Q14671 828-1176, N899L;Y900F;Q903V)
# In short: as §1
# [9] = molecular target: PUM1 PUF domain R8-RWT (Homo sapiens, UniProt Q14671 828-1176, N1122R;Y1123W;Q1126T)
# In short: as §1
# [10] = molecular target: PUM1 PUF domain R8-RWK (Homo sapiens, UniProt Q14671 828-1176, N1122R;Y1123W;Q1126K)
# In short: as §1
# [11] = molecular target: T2, PUM1 PUF domain R6-CHR (Homo sapiens, UniProt Q14671 828-1176, N1043C;Y1044H;Q1047R)
# T2 sequence: T1 sequence with V216C, W217H, K220R
# In short: as §1
# [12] = molecular target: PUM1 PUF domain R8-RFH (Homo sapiens, UniProt Q14671 828-1176, N1122R;Y1123F;Q1126H)
# In short: as §1
# [13] = molecular target: PUM1 PUF domain R5-MYS (Homo sapiens, UniProt Q14671 828-1176, C1007M;R1008Y;Q1011S)
# In short: as §1
# [14] = molecular target: PUM1 PUF domain R2-MWR (Homo sapiens, UniProt Q14671 828-1176, N899M;Y900W;Q903R)
# In short: as §1
# [15] = molecular target: PUM1 PUF domain R2-DWE (Homo sapiens, UniProt Q14671 828-1176, N899D;Y900W;Q903E)
# In short: as §1
# [16] = molecular target: PUM1 PUF domain R5-GQW (Homo sapiens, UniProt Q14671 828-1176, C1007G;R1008Q;Q1011W)
# In short: as §1
# [17] = molecular target: PUM1 PUF domain R1-KME (Homo sapiens, UniProt Q14671 828-1176, S863K;R864M;Q867E)
# In short: as §1
# [18] = molecular target: PUM1 PUF domain R3-RTH (Homo sapiens, UniProt Q14671 828-1176, C935R;R936T;Q939H)
# In short: as §1
# [19] = molecular target: PUM1 PUF domain R3-RTW (Homo sapiens, UniProt Q14671 828-1176, C935R;R936T;Q939W)
# In short: as §1
# [20] = molecular target: PUM1 PUF domain R4-FHR (Homo sapiens, UniProt Q14671 828-1176, N971F;Q975R)
# In short: as §1
sequence,measurement,setting,value
GGCUAGAACUAGUGGAUCCCCCGGCGCCCGGCGGCUCGAGCCCGGGUAAGUGUACAUAGUCUGCAUGCCGCCGGGCGCCAUGCCUGCAGGUCGACUCUAGAAAACAUG,binding signal,[1],4.02 log2 enrichment (interaction score)
GGCUAGAACUAGUGGAUCCCCCGGCGCCCGGCGGCUCGAGCCCGGGUAAGUCUAAAUAGUCUGCAUGCCGCCGGGCGCCAUGCCUGCAGGUCGACUCUAGAAAACAUG,binding signal,[2],1.72 log2 enrichment (interaction score)
GGCUAGAACUAGUGGAUCCCCCGGCGCCCGGCGGCUCGAGCCCGGGUAAGUGAAAAUAGUCUGCAUGCCGCCGGGCGCCAUGCCUGCAGGUCGACUCUAGAAAACAUG,binding signal,[3],7.03 log2 enrichment (interaction score)
GGCUAGAACUAGUGGAUCCCCCGGCGCCCGGCGGCUCGAGCCCGGGUAAGUUUAAAUAGUCUGCAUGCCGCCGGGCGCCAUGCCUGCAGGUCGACUCUAGAAAACAUG,binding signal,[2],4.3 log2 enrichment (interaction score)
GGCUAGAACUAGUGGAUCCCCCGGCGCCCGGCGGCUCGAGCCCGGGUAAGUGUCAAUAGUCUGCAUGCCGCCGGGCGCCAUGCCUGCAGGUCGACUCUAGAAAACAUG,binding signal,[4],2.62 log2 enrichment (interaction score)
same,binding signal,[5],2.31 log2 enrichment (interaction score)
same,binding signal,[6],3.76 log2 enrichment (interaction score)
GGCUAGAACUAGUGGAUCCCCCGGCGCCCGGCGGCUCGAGCCCGGGUAAGUGUAAAAAGUCUGCAUGCCGCCGGGCGCCAUGCCUGCAGGUCGACUCUAGAAAACAUG,binding signal,[7],7.04 log2 enrichment (interaction score)
same,binding signal,[8],4.38 log2 enrichment (interaction score)
GGCUAGAACUAGUGGAUCCCCCGGCGCCCGGCGGCUCGAGCCCGGGUAAGUGUAAAUAGUCUGCAUGCCGCCGGGCGCCAUGCCUGCAGGUCGACUCUAGAAAACAUG,binding signal,[9],4.9 log2 enrichment (interaction score)
same,binding signal,[3],5.58 log2 enrichment (interaction score)
same,binding signal,[10],6.43 log2 enrichment (interaction score)
same,binding signal,[11],3.81 log2 enrichment (interaction score)
same,binding signal,[12],4.43 log2 enrichment (interaction score)
same,binding signal,[1],2.69 log2 enrichment (interaction score)
same,binding signal,[13],2.4 log2 enrichment (interaction score)
GGCUAGAACUAGUGGAUCCCCCGGCGCCCGGCGGCUCGAGCCCGGGUAAGUGUAAACAGUCUGCAUGCCGCCGGGCGCCAUGCCUGCAGGUCGACUCUAGAAAACAUG,binding signal,[14],5.06 log2 enrichment (interaction score)
same,binding signal,[7],4.49 log2 enrichment (interaction score)
GGCUAGAACUAGUGGAUCCCCCGGCGCCCGGCGGCUCGAGCCCGGGUAAGUGUAAAGAGUCUGCAUGCCGCCGGGCGCCAUGCCUGCAGGUCGACUCUAGAAAACAUG,binding signal,[15],9.59 log2 enrichment (interaction score)
GGCUAGAACUAGUGGAUCCCCCGGCGCCCGGCGGCUCGAGCCCGGGUAAGUGUUAAUAGUCUGCAUGCCGCCGGGCGCCAUGCCUGCAGGUCGACUCUAGAAAACAUG,binding signal,[4],4.2 log2 enrichment (interaction score)
same,binding signal,[16],2.77 log2 enrichment (interaction score)
same,binding signal,[13],3.54 log2 enrichment (interaction score)
GGCUAGAACUAGUGGAUCCCCCGGCGCCCGGCGGCUCGAGCCCGGGUAAGCGUAAAUAGUCUGCAUGCCGCCGGGCGCCAUGCCUGCAGGUCGACUCUAGAAAACAUG,binding signal,[9],5.51 log2 enrichment (interaction score)
same,binding signal,[10],6.98 log2 enrichment (interaction score)
same,binding signal,[12],4.72 log2 enrichment (interaction score)
GGCUAGAACUAGUGGAUCCCCCGGCGCCCGGCGGCUCGAGCCCGGGUAAGUGUAAAUCGUCUGCAUGCCGCCGGGCGCCAUGCCUGCAGGUCGACUCUAGAAAACAUG,binding signal,[17],4.22 log2 enrichment (interaction score)
GGCUAGAACUAGUGGAUCCCCCGGCGCCCGGCGGCUCGAGCCCGGGUAAGUGUAAUUAGUCUGCAUGCCGCCGGGCGCCAUGCCUGCAGGUCGACUCUAGAAAACAUG,binding signal,[18],3.6 log2 enrichment (interaction score)
same,binding signal,[19],2.38 log2 enrichment (interaction score)
GGCUAGAACUAGUGGAUCCCCCGGCGCCCGGCGGCUCGAGCCCGGGUAAGUGUAUAUAGUCUGCAUGCCGCCGGGCGCCAUGCCUGCAGGUCGACUCUAGAAAACAUG,binding signal,[20],3.37 log2 enrichment (interaction score)
same,binding signal,[1],4.05 log2 enrichment (interaction score)
